Read-out in assay [1]: Macrophage colony-stimulating factor (MCSF), CSF1 (gene 1435)
The assay is described as follows: BSK_hDFCGF_MCSF: BioMAP Diversity Plus: hDFCGF Assay for Macrophage colony-stimulating factor (MCSF) Biomarker Activity (AID 2283060). The note with it: primary human foreskin fibroblasts; actives raise or lower the signal. In a few lines:
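Human foreskin primary fibroblasts were treated with test chemical for 24 h, and M-CSF was then measured by ELISA. Data were fitted bidirectionally against DMSO as the negative control and activity baseline.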

The nature of assay [2]: BSK_hDFCGF_SRB: Viability Assessment in the BioMAP Diversity Plus: hDFCGF Assay (AID 2283061).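 Further: cells exposed to compound for 24 h before the read.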 The note with it: primary human foreskin fibroblasts. In a few lines: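 Human foreskin primary fibroblasts were treated with compound and assessed 24 h after dosing. Total protein was measured by sulforhodamine B staining (0.1% SRB after 10% TCA fixation, 560 nm read) as a cytotoxicity marker, with bidirectional fitting against DMSO baseline.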

Read-out in assay [3]: TIMP metallopeptidase inhibitor 1 (TIMP1), TIMP1 (gene 7076)
Briefly: BSK_hDFCGF_TIMP1: BioMAP Diversity Plus: hDFCGF Assay for TIMP metallopeptidase inhibitor 1 (TIMP1) Biomarker Activity (AID 2283062). The note with it: primary human foreskin fibroblasts; actives raise or lower the signal. In a few lines:
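Primary human foreskin fibroblasts in the hDFCGF system were dosed with compound for 24 h, then TIMP-1 was measured by ELISA. Activity was fitted bidirectionally relative to DMSO control; parallel SRB staining assessed cytotoxicity.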

Read-out in assay [4]: Monokine induced gamma interferon (MIG), CXCL9 (gene 4283)
The assay is described as follows: BSK_hDFCGF_MIG: BioMAP Diversity Plus: hDFCGF Assay for Monokine induced gamma interferon (MIG) Biomarker Activity (AID 2283063). The note with it: primary human foreskin fibroblasts; actives raise or lower the signal. The essentials:
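ELISA read-out of MIG from primary human dermal fibroblasts 24 h post-dosing. Gain or loss of signal fitted bidirectionally, DMSO as baseline.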

Read-out in assay [5]: Matrix Metallopeptidase 1 (MMP1), MMP1 (gene 4312)
Briefly: BSK_hDFCGF_MMP1: BioMAP Diversity Plus: hDFCGF Assay for Matrix Metallopeptidase 1 (MMP1) Biomarker Activity (AID 2283064). As to conditions: primary human foreskin fibroblasts; actives raise or lower the signal. In a few lines:
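hDFCGF primary fibroblasts (human foreskin); chemical added; 24 h; MMP1 by ELISA; bidirectional fit vs DMSO.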

Read-out in assay [6]: Vascular cell adhesion molecule 1 (VCAM1), VCAM1 (gene 7412)
The assay is described as follows: BSK_hDFCGF_VCAM1: BioMAP Diversity Plus: hDFCGF Assay for Vascular cell adhesion molecule 1 (VCAM1) Biomarker Activity (AID 2283065).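 On AC50: VCAM-1 protein level quantified by ELISA after 24 h chemical exposure.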 As to conditions: primary human foreskin fibroblasts; actives raise or lower the signal. The essentials: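 Primary human foreskin fibroblasts (hDFCGF system) were dosed with chemical and VCAM-1 was measured by ELISA 24 h later. Bidirectional curve fitting used DMSO as negative control and activity baseline.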

Read-out in assay [7]: Plasminogen activator inhibitor-1 (PAI1), SERPINE1 (gene 5054)
The assay is described as follows: BSK_hDFCGF_PAI1: BioMAP Diversity Plus: hDFCGF Assay for Plasminogen activator inhibitor-1 (PAI1) Biomarker Activity (AID 2283066). As to conditions: primary human foreskin fibroblasts; actives raise or lower the signal. The essentials: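 Human foreskin fibroblasts in the hDFCGF system were dosed with compound for 24 h; PAI-1 was quantified by ELISA. Bidirectional curve fitting used DMSO as negative control and baseline.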

Read-out in assay [8]: Intercellular Adhesion Molecule 1 (ICAM1), ICAM1 (gene 3383)
The assay is described as follows: BSK_KF3CT_ICAM1: BioMAP Diversity Plus: KF3CT Assay for Intercellular Adhesion Molecule 1 (ICAM1) Biomarker Activity (AID 2283067). As to conditions: primary human keratinocytes with fibroblasts; actives raise or lower the signal. In a few lines: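 Human keratinocyte plus foreskin fibroblast primary co-culture was exposed to chemical for 24 h. ICAM-1 was then quantified by ELISA, and the data were fit bidirectionally against DMSO as the negative control and baseline.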

Read-out in assay [9]: Interferon-gamma inducible Protein 10 (IP10), CXCL10 (gene 3627)
The assay is described as follows: BSK_KF3CT_IP10: BioMAP Diversity Plus: KF3CT Assay for Interferon-gamma inducible Protein 10 (IP10) Biomarker Activity (AID 2283068). The note with it: primary human keratinocytes with fibroblasts; actives raise or lower the signal. In a few lines: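 ELISA read-out of IP-10 after 24 h chemical dosing of human skin primary co-culture (keratinocytes, foreskin fibroblasts). Gain or loss of signal relative to DMSO, bidirectional curve fit.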

Assay [10] in a line: BSK_KF3CT_SRB: Viability Assessment in the BioMAP Diversity Plus: KF3CT Assay (AID 2283069).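 Further: fitted for both signal gain and loss against DMSO baseline.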 The note with it: primary human keratinocytes with fibroblasts. The essentials: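 Keratinocytes co-cultured with foreskin fibroblasts (human primary); chemical added, 24 h; fix 10% TCA, stain 0.1% SRB, A560. Bidirectional fit vs DMSO.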
Read-out in assay [11]: Interleukin-1 alpha (IL1a), IL1A (gene 3552)
Briefly: BSK_KF3CT_IL1a: BioMAP Diversity Plus: KF3CT Assay for Interleukin-1 alpha (IL1a) Biomarker Activity (AID 2283070). As to conditions: primary human keratinocytes with fibroblasts; actives raise or lower the signal. In a few lines:
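Chemicals were dosed onto co-cultured human keratinocytes and foreskin fibroblasts, IL-1a was quantified by ELISA at 24 h, and activity was fitted in both directions relative to DMSO controls.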

Read-out in assay [12]: TIMP metallopeptidase inhibitor 2 (TIMP2), TIMP2 (gene 7077)
The assay is described as follows: BSK_KF3CT_TIMP2: BioMAP Diversity Plus: KF3CT Assay for TIMP metallopeptidase inhibitor 2 (TIMP2) Biomarker Activity (AID 2283071). The note with it: primary human keratinocytes with fibroblasts; actives raise or lower the signal. In a few lines:
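Human primary keratinocyte/foreskin fibroblast co-culture dosed with chemical and sampled at 24 h. TIMP-2 levels quantified by ELISA; bidirectional fitting against DMSO negative control as baseline.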

Read-out in assay [13]: C-C motif chemokine 2 (Homo sapiens) (UniProt P13500)
The assay is described as follows: BSK_KF3CT_MCP1: BioMAP Diversity Plus: KF3CT Assay for Monocyte Chemoattractant Protein 1 (MCP1/CCL2) Biomarker Activity (AID 2283073). As to conditions: primary human keratinocytes with fibroblasts; actives raise or lower the signal. The essentials: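 Human keratinocyte plus foreskin fibroblast primary co-culture exposed to chemical for 24 h. MCP-1 levels measured by ELISA. Bidirectional curve fitting relative to DMSO negative control as baseline.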

Read-out in assay [14]: Matrix Metallopeptidase 9 (MMP9), MMP9 (gene 4318)
Briefly: BSK_KF3CT_MMP9: BioMAP Diversity Plus: KF3CT Assay for Matrix Metallopeptidase 9 (MMP9) Biomarker Activity (AID 2283074).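 On AC50: MMP9 protein level quantified by ELISA in the co-culture.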 The note with it: primary human keratinocytes with fibroblasts; actives raise or lower the signal. The essentials:
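Human keratinocyte/foreskin fibroblast co-culture; compound added; 24 h; MMP-9 by ELISA; bidirectional fit vs DMSO baseline.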

Read-out in assay [15]: urokinase plasminogen activator (uPA), PLAU (gene 5328)
The assay is described as follows: BSK_KF3CT_uPA: BioMAP Diversity Plus: KF3CT Assay for urokinase plasminogen activator (uPA) Biomarker Activity (AID 2283075). The note with it: primary human keratinocytes with fibroblasts; actives raise or lower the signal. The essentials: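 ELISA readout of uPA, analyzed for signal gain or loss relative to DMSO, from a human primary keratinocyte–foreskin fibroblast co-culture measured 24 h after chemical treatment.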

Read-out in assay [16]: CD40, CD40 (gene 958)
Briefly: BSK_LPS_CD40: BioMAP Diversity Plus: LPS Assay for CD40 Biomarker Activity (AID 2283076). As to conditions: primary human HUVEC with PBMC; actives raise or lower the signal. In a few lines: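 Primary human umbilical vein endothelial cells co-cultured with peripheral blood mononuclear cells, LPS-stimulated, were dosed with chemical and read 24 h later. CD40 levels were measured by ELISA and fitted bidirectionally against DMSO as negative control and baseline.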

Read-out in assay [17]: E-selectin (Homo sapiens) (UniProt P16581)
Briefly: BSK_LPS_Eselectin: BioMAP Diversity Plus: LPS Assay for Eselectin Biomarker Activity (AID 2283077). The note with it: primary human HUVEC with PBMC; actives raise or lower the signal. The essentials:
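Human umbilical vein endothelial cells co-cultured with peripheral blood mononuclear cells under LPS stimulation; E-selectin measured by ELISA 24 h after chemical dosing. Activity fitted bidirectionally against DMSO as negative control and baseline.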

Read-out in assay [18]: Interleukin-8 (IL8), CXCL8 (gene 3576)
The assay is described as follows: BSK_LPS_IL8: BioMAP Diversity Plus: LPS Assay for Interleukin-8 (IL8) Biomarker Activity (AID 2283078). As to conditions: primary human HUVEC with PBMC; actives raise or lower the signal. The essentials:
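Human umbilical vein endothelial cells co-cultured with PBMC were stimulated with LPS; IL-8 levels were measured by ELISA 24 h after chemical dosing. Activity was fitted bidirectionally against DMSO as negative control and baseline.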

Assay [19] can be described thus: BSK_LPS_SRB: Viability Assessment in the BioMAP Diversity Plus: LPS Assay (AID 2283079).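 Further: total protein by sulforhodamine B absorbance as a cytotoxicity measure; measured one day after compound addition; fitted in both directions against DMSO so loss or gain of signal counts.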 As to conditions: primary human HUVEC with PBMC. In a few lines: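 Human umbilical vein endothelial cells co-cultured with PBMC (LPS system) were dosed for 24 h. Total protein was stained with 0.1% sulforhodamine B after 10% TCA fixation, read at 560 nm, and fitted bidirectionally against DMSO baseline.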

Read-out in assay [20]: Interleukin-1 alpha (IL1a), IL1A (gene 3552)
The assay is described as follows: BSK_LPS_IL1a: BioMAP Diversity Plus: LPS Assay for Interleukin-1 alpha (IL1a) Biomarker Activity (AID 2283080). The note with it: primary human HUVEC with PBMC; actives raise or lower the signal. The essentials: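 Human umbilical vein endothelial cells co-cultured with peripheral blood mononuclear cells were LPS-stimulated and exposed to test chemicals for 24 h. IL-1 alpha was quantified by ELISA, with bidirectional curve fitting against DMSO as the negative control and baseline.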

Values joined by “and” are separate entries in the source; they are usually repeats but may differ in a detail not shown here. Equal entries are not always repeated. Where a structure was tested more than once in an assay, its records may differ in their call. Active and inactive are the calls of the source. How the source made its calls: active means hit-call score of the fitted dose curve at least 0.9, where 1 is the maximum; inactive means score below 0.9.

Chain of E-selectin (Homo sapiens) (P16581 whole entry, looked up): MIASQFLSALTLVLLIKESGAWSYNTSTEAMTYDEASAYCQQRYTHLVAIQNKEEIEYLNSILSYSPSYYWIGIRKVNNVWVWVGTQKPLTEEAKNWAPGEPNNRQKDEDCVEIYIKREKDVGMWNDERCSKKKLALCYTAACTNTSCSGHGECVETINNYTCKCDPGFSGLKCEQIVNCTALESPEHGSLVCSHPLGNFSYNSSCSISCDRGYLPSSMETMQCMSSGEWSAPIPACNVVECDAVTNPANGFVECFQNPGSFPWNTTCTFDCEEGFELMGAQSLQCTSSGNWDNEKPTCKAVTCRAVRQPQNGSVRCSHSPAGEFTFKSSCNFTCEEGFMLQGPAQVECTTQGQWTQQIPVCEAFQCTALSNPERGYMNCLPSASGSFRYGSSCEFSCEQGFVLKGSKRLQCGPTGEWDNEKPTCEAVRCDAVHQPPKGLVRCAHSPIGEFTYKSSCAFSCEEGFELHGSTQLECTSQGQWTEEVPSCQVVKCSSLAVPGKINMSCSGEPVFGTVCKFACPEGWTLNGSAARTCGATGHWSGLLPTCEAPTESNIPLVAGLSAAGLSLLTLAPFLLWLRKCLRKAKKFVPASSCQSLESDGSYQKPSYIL

Consider `O=C(O)CCC(F)(F)C(F)(F)C(F)(F)C(F)(F)C(F)(F)C(F)(F)C(F)(F)F`, for which the outcome in [1], in assay [2], in assay [3], in assay [4], in [5] and in assay [6] was inactive. The result in assay [7], in [8], in assay [9], in assay [10], in assay [11] and in assay [12] was inactive. Besides, the outcome in assay [13], in assay [14], in [15], in [16], in assay [17] and in [18] was inactive. The outcome in assay [19] and in assay [20] was inactive. Moreover, the AC50 in [2] is 2.25 µM (active).

Take `FC(F)(F)C(F)(F)C(F)(F)C(F)(F)C(F)(F)C(F)(F)C(F)(F)CCI`: the AC50 in assay [1] was 1.47 µM (active); in [4] it was 3.33 µM (active); in assay [13] it was 3.94 µM (active). Also, the outcome in assay [1], in assay [2], in [3], in assay [4], in assay [5] and in [6] was inactive. The outcome in [7], in assay [8], in [9], in assay [10], in [11] and in [12] was inactive. Moreover, the result in assay [13], in [14], in assay [15], in assay [16], in [17] and in [18] was inactive. Besides, the result in [19] and in assay [20] was inactive.

For `C=CC(=O)OCCC(F)(F)C(F)(F)C(F)(F)C(F)(F)F`, the AC50 in assay [1] is 21 µM (active) and 15 µM (active); in assay [2], 8.28 µM (active); in [4] it was 25.3 µM (active) and 30.9 µM (active); in [5], 14.5 µM (active) and 18.3 µM (active); in assay [6] it was 13.7 µM (active) and 19.4 µM (active); in assay [16], 30 µM (active) and 45.5 µM (active). Besides, the result in [2], in assay [3], in assay [7], in [8], in assay [9] and in [10] was inactive. The outcome in [11], in [12], in assay [14], in assay [15], in [17] and in assay [18] was inactive. The outcome in assay [19] and in assay [20] was inactive.

For `NS(=O)(=O)C(F)(F)C(F)(F)C(F)(F)C(F)(F)C(F)(F)C(F)(F)F`, the outcome in [1], in assay [2], in assay [3], in assay [4], in [5] and in [6] was inactive. Also, the outcome in assay [7], in assay [8], in [9], in [10], in [11] and in [12] was inactive. Further, the outcome in assay [13], in assay [14], in assay [15], in [16], in assay [17] and in assay [18] was inactive. Also, the result in assay [19] and in [20] was inactive. Also, the AC50 in [6] is 26.9 µM (active); in assay [14], 14.6 µM (active); in [16] it was 20.1 µM (active); in [19] it was 40.1 µM (active).

The AC50 is the midpoint of the concentration-response curve, whichever way the signal moves.

Source of the values: PubChem BioAssay (EPA / NIEHS).
